The values that follow come from the supplement of paper PMC3334620.

Over roughly 33,000 sequences, “E-score (-0.5 to 0.5)” has its median near -0.021; the highest 2% begin near 0.32. For the sample, the highest values were picked, then their nearest neighbours and some sequences at random.

The assay deals with T1, Zap1 (UniProt P47043).
T1 sequence: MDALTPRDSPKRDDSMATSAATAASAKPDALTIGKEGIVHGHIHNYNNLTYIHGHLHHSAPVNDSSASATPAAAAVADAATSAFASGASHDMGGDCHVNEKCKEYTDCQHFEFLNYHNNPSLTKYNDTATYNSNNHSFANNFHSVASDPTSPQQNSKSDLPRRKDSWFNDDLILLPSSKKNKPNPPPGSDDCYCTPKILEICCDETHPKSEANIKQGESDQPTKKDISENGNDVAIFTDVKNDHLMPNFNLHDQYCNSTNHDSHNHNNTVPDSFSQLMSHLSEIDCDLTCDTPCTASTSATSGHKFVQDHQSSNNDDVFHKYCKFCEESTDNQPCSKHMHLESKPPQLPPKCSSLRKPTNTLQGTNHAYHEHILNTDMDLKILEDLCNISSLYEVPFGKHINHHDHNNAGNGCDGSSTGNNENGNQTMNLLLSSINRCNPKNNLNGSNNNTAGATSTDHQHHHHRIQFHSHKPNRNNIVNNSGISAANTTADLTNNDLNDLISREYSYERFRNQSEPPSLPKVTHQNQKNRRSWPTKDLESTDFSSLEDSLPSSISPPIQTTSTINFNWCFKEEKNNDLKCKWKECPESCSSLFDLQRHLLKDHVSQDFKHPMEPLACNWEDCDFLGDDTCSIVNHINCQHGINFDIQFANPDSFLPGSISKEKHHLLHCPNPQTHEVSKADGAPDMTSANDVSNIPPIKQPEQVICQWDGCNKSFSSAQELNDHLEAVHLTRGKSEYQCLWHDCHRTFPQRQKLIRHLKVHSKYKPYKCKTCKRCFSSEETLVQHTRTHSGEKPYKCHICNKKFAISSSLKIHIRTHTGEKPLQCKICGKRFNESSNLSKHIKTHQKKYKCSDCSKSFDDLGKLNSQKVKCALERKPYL
Briefly: PBM E-score (8-mer binding enrichment) (E-score (-0.5 to 0.5)); higher = stronger / more preferred TF binding. To be noted: protein concentration: 200 nM; construct: GST-full length. Here is the method:
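Universal 'all 10-mer' protein binding microarrays (Agilent AMADID 015681) probed with GST-tagged S. cerevisiae TFs (full-length or DBD) made by in vitro transcription/translation (PURExpress), about 100-200 nM. Bound TF was detected with fluorescent anti-GST. Each ungapped 8-mer (which stands for itself and its reverse complement) is scored by the PBM enrichment score (E-score), a modified Wilcoxon-Mann-Whitney statistic from -0.5 to +0.5, computed with the Universal PBM Analysis Suite. Scale: above 0.35 generally sequence-specific binding.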
As for GCCACCCA, the “PBM E-score” value is -0.0281. Consider CACCTCTA, for which the “PBM E-score” value turned out to be 0.22.

For the sequence AGCCACAG, the “PBM E-score” value was -0.199. Turning to GAAGATGA, the “PBM E-score” value came to 0.0533. With GTTTAGCA, the “PBM E-score” value was -0.0642. Turning to AGCCTACT, the “PBM E-score” value is -0.212. On to GAAGGGTC, for which the “PBM E-score” value was 0.211. Consider CTATTCGA, for which the “PBM E-score” value is -0.0524. As to GCGTAACC, the “PBM E-score” value came out at 0.446.

For the sequence ACAACCGG, the “PBM E-score” value is 0.194. With ACAAACCG, the “PBM E-score” value was 0.027.

As to ACCATTCT, the “PBM E-score” value was 0.0676. As to CTAGTTAA, the “PBM E-score” value stood at 0.144. For the sequence CGGGTCAG, the “PBM E-score” value was 0.28. As for TTATCAAA, the “PBM E-score” value is 0.2. The same measure for AGCAGTAT: 0.0154; for ATGGTAGA: -0.00844; for ACGAAGGA: -0.166.

For the sequence AAGGTTAG, the “PBM E-score” value came out at 0.35. For TACCCTCA, the “PBM E-score” value is 0.312. As for AGCAGCCT, the “PBM E-score” value was -0.168. As for AATAAGAA, the “PBM E-score” value was 0.208. On to GCAGGTCA, for which the “PBM E-score” value worked out at 0.194.

Take GACAGCCA: the “PBM E-score” value was -0.146. For GGTTGCGA, the “PBM E-score” value was 0.335. Regarding CACCTCGA, the “PBM E-score” value was 0.215. The same measure for AATTAACT: 0.0482; for AGAACCCG: 0.223. For ACTCATGC, the “PBM E-score” value was -0.147.

With GACCTTGA, the “PBM E-score” value was 0.34.

With ACGTTACG, the “PBM E-score” value was 0.0601. As for TAAGTTCA, the “PBM E-score” value was 0.0427. For GTGGGTCA, the “PBM E-score” value stood at 0.211. For the sequence AATAAGGA, the “PBM E-score” value is -0.00733.

On to AGAGAGAC, for which the “PBM E-score” value came out at -0.00859.

As to AATTAATT, the “PBM E-score” value was 0.0914. On to AAACTTAG, for which the “PBM E-score” value is 0.0118. Take CCCCATAG: the “PBM E-score” value was 0.201. For the sequence ACAATGGA, the “PBM E-score” value was 0.159. Regarding CTGAGCCC, the “PBM E-score” value came out at -0.179. As to CTAGGGAA, the “PBM E-score” value was determined as -0.037. The same measure for CAGAAGCC: -0.173; for ACCCTCAA: 0.361.

With AACCTTCA, the “PBM E-score” value was determined as 0.368. In the case of CAAGGTGA, the “PBM E-score” value came out at 0.216. The same measure for TACCACTA: 0.179; for CGGGTTAC: 0.439; for AACCGGGG: -0.00821. The same measure for GCATTAGC: -0.151. Turning to GCTTTGCC, the “PBM E-score” value was -0.379. Take ATTATACC: the “PBM E-score” value was 0.338. The result for GGTACCCA reads 0.411; that for CCGTGACA, -0.136. The result for ACCTCTAT reads 0.293; that for ATGAGCGC, -0.0149. Turning to ACCTACCC, the “PBM E-score” value was determined as 0.316. For the sequence TAGACTGA, the “PBM E-score” value is -0.182.

Turning to ACATTCAG, the “PBM E-score” value is -0.0921.

In the case of AAATCCTC, the “PBM E-score” value was found to be -0.279. Consider CGATAACC, for which the “PBM E-score” value is 0.46. Consider TCCAGCGA, for which the “PBM E-score” value is -0.138. On to TACTTGCA, for which the “PBM E-score” value was 0.0221. CAGATTTC: the “PBM E-score” value was -0.097. The same measure for ACCCTACT: 0.329; for GACCCATA: 0.259; for AGGTCATC: 0.373.

In the case of ACTTCAAA, the “PBM E-score” value is -0.13.

Take CTACTCGC: the “PBM E-score” value was -0.18. Regarding AACCCACA, the “PBM E-score” value came to 0.331. As to AGCCAAGC, the “PBM E-score” value was -0.307.

For the sequence CATAACAG, the “PBM E-score” value is -0.0694. The same measure for CAGGTTAA: 0.325. Take AACCTCTG: the “PBM E-score” value came out at 0.306. Consider AAGAGGGA, for which the “PBM E-score” value is -0.199.

In the case of CACCACTG, the “PBM E-score” value amounted to -0.0127. The same measure for ACAAGAGA: -0.043. For the sequence CGGGCGAG, the “PBM E-score” value amounted to -0.0126. Consider CCACATCG, for which the “PBM E-score” value is 0.0835.

Regarding CAGATTAC, the “PBM E-score” value is 0.0563.

On to GAGTAACA, for which the “PBM E-score” value amounted to 0.135.

With ACCCGAAA, the “PBM E-score” value was found to be 0.328. Regarding GAGTGACC, the “PBM E-score” value was 0.239. As for GCCACTAC, the “PBM E-score” value worked out at -0.0479. For ACCCTCCT, the “PBM E-score” value came out at 0.189. Turning to AACCACAG, the “PBM E-score” value was 0.233. The same measure for ATGGGGCG: -0.129; for AGGCCACT: -0.13; for CATCCTCC: -0.176. The same measure for ATGGGTCG: 0.0454; for ATGAGGTA: 0.324.

For the sequence AATAACCA, the “PBM E-score” value amounted to 0.445. Turning to ACATTCGT, the “PBM E-score” value came out at -0.0131. As for ATGTCATA, the “PBM E-score” value came to -0.0263. Turning to AAAGGTCT, the “PBM E-score” value turned out to be 0.238.

As to AGGTTGCA, the “PBM E-score” value was determined as 0.299.
